Hits are enriched below; roughly 3.5% of the tested compounds scored in any of these assays.
Tb PYK inh – inhibitors of Trypanosoma brucei pyruvate kinase | Potency, µM (doses to about 76.8 µM), for inactives: top-dose activity, negative = inhibition, most hits filed as inhibitors | AID 624173 | Q57TT1 | TbPYK enzyme, Kinase-Glo Plus ATP luminescence, 45 min | 0.12% of 410,000 active; also: % is scaled to controls: 0 for no effect and ±100 for the full control effect; nearly all actives have a fitted effect of over 50% in size
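Glycolytic pyruvate kinase of T. brucei was incubated with substrate, test compound and 130 uM ADP for 45 minutes at room temperature. Luminescent Kinase-Glo Plus signal was measured after 10 minutes.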
NS1 function inh – blocks influenza NS1 protein function | AID 2326 | 0.4% of 270,000 active | Potency, µM (highest dose often 46.1 µM), without a hit: at the top dose activity, positive = more growth; calls by dose curve; also: actives are rising curves; nearly all actives have a fitted effect of over 50% in size
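Recovery from NS1-induced slow growth read by OD600 in budding yeast switched to galactose assay medium (pH 6.0, -URA) at 1:100 dilution. Compound 23 nl per well; the matching strain lacking NS1 serves as control.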
RE007 growth inh – less growth of the S. pombe RE007 Vpr strain; S. pombe RE007 Vpr strain, BacTiter-Glo ATP luminescence, 24 h; Potency, µM (series often up to 92.2 µM), for the others: at the top dose activity change, negative = less growth, most hits filed as inhibitors; 0.21% of 360,000 active; AID 651644; active = well fitted falling curve with a large enough effect; inconclusive = small, poorly fitted or top-dose-only effect; inactive = no such curve, though single readings can be large or run the other way; also: % is scaled to controls: 0 for no effect and ±100 for the full control effect; nearly all actives have a fitted effect of over 50% in size
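Fission yeast strain RE007, carrying one chromosomally integrated HIV-1 vpr copy, was seeded at OD 0.01 in PMG+AL medium with 23 nL pinned compound. After 24 h at 30 °C and 99% humidity, viability was read by BacTiter-Glo luminescence.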
FBPA Giardia inh – inhibitors of Giardia lamblia fructose-1,6-bisphosphate aldolase; 0.71% of 290,000 active; purified Giardia FBPA; A8B2U2; Potency, µM (series often up to 59.6 µM), for inactives: at the top dose activity, negative = inhibition, most hits filed as inhibitors; also: % is scaled to controls: 0 for no effect and ±100 for the full control effect; nearly all actives have a fitted effect of over 55% in size
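40 nM FBPA preincubated 10 min at RT with compound (up to 57.5 uM final), then substrate plus GAPDH/TPI/NAD/arsenate coupling and diaphorase/resazurin added. Fluorescence read after 20 min at RT, 525/598 nm.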
LmPK inhibitor – LmPK (Leishmania mexicana) enzyme inhibition; purified LmPK, Kinase-Glo ATP luminescence, 1 h; Potency, µM (series often up to 57.5 µM), for the others: at the highest dose activity change, negative = inhibition, most hits filed as inhibitors; 0.37% of 290,000 active; AID 1721; also: % is scaled to controls: 0 for no effect and ±100 for the full control effect
Target sequence (Q27686 whole entry, looked up): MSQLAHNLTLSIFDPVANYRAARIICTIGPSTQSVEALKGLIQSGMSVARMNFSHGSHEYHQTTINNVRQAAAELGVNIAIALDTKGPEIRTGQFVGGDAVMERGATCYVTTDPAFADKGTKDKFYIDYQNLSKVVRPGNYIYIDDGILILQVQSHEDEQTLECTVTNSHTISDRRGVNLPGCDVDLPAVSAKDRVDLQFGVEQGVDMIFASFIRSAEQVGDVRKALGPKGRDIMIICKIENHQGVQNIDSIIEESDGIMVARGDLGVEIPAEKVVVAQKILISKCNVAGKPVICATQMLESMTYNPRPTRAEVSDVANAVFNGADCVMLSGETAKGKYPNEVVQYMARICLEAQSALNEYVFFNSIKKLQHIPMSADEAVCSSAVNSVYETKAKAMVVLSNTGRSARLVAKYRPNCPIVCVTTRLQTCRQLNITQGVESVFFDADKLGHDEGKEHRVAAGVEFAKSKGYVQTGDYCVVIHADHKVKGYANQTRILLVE
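0.1 nM LmPK, 0.5 mM PEP, 0.1 mM ADP; 50 mM imidazole pH 7.2, 7 mM MgCl2, 50 mM KCl; 1 h RT. Kinase-Glo luminescence readout, normalized to no-enzyme (full inhibition) and uninhibited wells.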
Sm TGR inh – blocks Schistosoma mansoni thioredoxin glutathione reductase | Potency, µM (titrated, usually from 114 µM), for the others: at the highest dose activity change, negative = inhibition, hits mostly inhibitors | Q962Y6 | AID 485364 | 3% of 360,000 active | purified TGR, DTNB reduction, TNB absorbance 405 nm; also: % is scaled to controls: 0 for no effect and ±100 for the full control effect; nearly all actives have a fitted effect of over 60% in size
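Kinetic colorimetric format: TGR-catalysed, NADPH-driven DTNB reduction monitored via TNB absorbance. Enzyme dispensed at 20 nM; compound exposure 15 min at room temperature before reaction start.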
* marks the source's active call; other numbers are inactive results; ? = inconclusive; . = no result shown; ! = not confirmed by another sample; [ ] = another dose, or the depositor's remark. Unless noted, calls follow the shape of the dose curve; as a rule, active = well fitted curve in the direction sought with a large enough effect; inconclusive = small, poorly fitted or top-dose-only effect, or another doubt; inactive = no such curve, though single readings can be large; an effect the other way counts as inactive or inconclusive. Potency is read from the fitted curve at half-maximal effect.

SMILES	Tb PYK inh	NS1 function inh	RE007 growth inh	FBPA Giardia inh	LmPK inhibitor	Sm TGR inh
COc1ccccc1N1CCN(C(=O)CSc2nc3ccccc3nc2Cc2ccccc2)CC1	0%	.	.	.	.	-2%
Cc1ccc(-c2cc(C(=O)Nc3c(C(=O)c4ccccc4)oc4ccccc34)no2)cc1F	2%	.	.	.	.	-3%
O=C(Nc1cc(F)ccc1F)C1CCN(C(=O)c2cnn(-c3ccccc3)c2-n2cccc2)CC1	-8%	.	.	.	.	4%
Cc1cccc(NC(=O)C2CC(=O)n3cnnc3S2)c1 (stereo not drawn)	-13%	-3%	-26%	?	8%	0.4µM*
Cc1ccc(-c2cc(C(=O)NCc3ccco3)c3ccccc3n2)o1	?	-10%	-18%	-9%	9%	18µM*
CCOc1ccc(OCC)c(NC(=O)Cn2ncc3c4ccccc4n(Cc4ccccc4)c3c2=O)c1	-1%	.	.	.	.	-5%
O=c1oc2c(CN3CCOCC3)c(O)ccc2c2c1CCCC2	0%	-6%	-10%	-3%	1%	79µM*
CC(=O)N/N=C/c1ccc([N+](=O)[O-])o1	-7%	.	.	.	.	.
Cc1cccn2c(=O)c(C=O)c(Cl)nc12	-2%	-63%	-12%	-29%	5%	6.3µM*
Cc1ccc(C(=O)Nc2ncc3c(n2)CC(c2ccco2)CC3=O)cc1 (stereo not drawn)	-11%	-30%	5%	-10%	-2%	?
CCCCSCCCNC(=O)CN1C(=O)COc2ccc(S(=O)(=O)N3CCCC3)cc21	2%	.	.	.	.	4%
O=C(CN1CCC(n2nnc3cc(F)ccc32)CC1)NCc1ccco1	-3%	?	10%	?	2%	45µM*
CC1(C)CC(=O)C2=C(C1)NC(=S)C(C#N)C21CCCCC1 (stereo not drawn)	2.8µM*	-13%	-13%	?	-11%	-14%
C=CCNC1=C(Cl)C(=O)c2ccccc2C1=O	-1%	-21%	20µM*	?	-12%	45µM*
CCCCc1nn2c(=O)cc(COC(=O)c3cccs3)nc2s1	-6%	.	.	.	.	2%
CCOC(=O)C1(Cc2ccccc2C)CCCN(Cc2cc(OC)c(O)c(OC)c2)C1 (stereo not drawn)	-2%	8%	0%	?	4%	4.5µM*
NS(=O)(=O)c1ccc(NNC(=O)c2ccccc2)cc1	6%	-2%	-11%	0%	4%	-14%
Cc1ccc(Nc2c(-c3ccc(C)s3)nc3ncccn23)cc1	-2%	.	.	.	.	-4%
CCOC(=O)NC1c2ccccc2Oc2ccccc21	-1%	-1%	8%	1%	0%	16%
Cc1ccc2nc(Nc3cccc(C(F)(F)F)c3)c3nnnn3c2c1	3%	.	.	.	.	-2%
COc1ccc(Nc2nc(N)nc(CCl)n2)cc1	0%	2%	20%	0%	-14%	35µM*
O=C(Nc1c2c(nn1-c1cccc(Cl)c1)CS(=O)(=O)C2)c1ccco1	1%	8%	-5%	-7%	2%	45µM*
O=C(C1=C[C@@H](c2ccccc2)C[C@@H](OCCCCO)O1)N1CCOCC1	1%	1%	20%	-5%	1%	40µM*
O=C(CS(=O)(=O)c1cccc2nsnc12)N1CCN(c2ccccc2)CC1	-6%	.	.	.	.	-32%
O=C(NCc1ccc(F)cc1)c1ccc(CS(=O)(=O)c2ccc(Cl)cc2)o1	3%[15.4 µM]	.	.	.	.	-10%
COc1cccc(-c2nc(CS(=O)(=O)CC(=O)NCCc3ccc(OC)cc3OC)c(C)o2)c1	-1%	-8%	18%	2%	0%	25µM*!
Cn1c(=O)c2[nH]c(=S)n(Cc3ccccc3)c2n(C)c1=O	16µM*	.	12%	.	.	.
CC(C)(N)C(=O)N[C@@H](Cc1cnc[nH]1)C(=O)N[C@H](Cc1ccc2ccccc2c1)C(=O)N[C@H](Cc1ccccc1)C(=O)N[C@@H](CCCCN)C(N)=O	.	.	.	7%	.	.
COc1cc(OC)cc(-c2cc3nc(C)c(CCC(=O)Nc4ccccc4OC)c(C)n3n2)c1	-11%	.	.	.	.	1%
